# Assay results from the supplement of paper PMC10849652.
# Of roughly 8,800 targets only a part is listed; those with a hit were picked by preference. About 0.5% of all pairs of compound and target were hits. Unmarked numbers belong to inactive results.
# How the values were obtained:
# Assay in all cases: log2 fold change, soluble protein after heating vs DMSO (PISA); higher = thermal stabilisation; K562 lysate, 10 uM; active = over 0.2 and 3.5 SD of the protein, either way, in both replicates (recomputed)
# alvocidib = compound: CN1CC[C@H](c2c(O)cc(O)c3c(=O)cc(-c4ccccc4Cl)oc23)[C@H](O)C1 [alvocidib]
# Method in brief: (§1)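 Values give the log-two fold change in thermal stability against solvent controls, from duplicates. Crude K562 extract at 1 mg/mL protein, made by dounce homogenisation in PBS pH 7.4 with 1 mM MgCl2, was treated with 10 μM compound for 30 min. After 3 min heating across 48°C-58°C, aliquots were pooled, adjusted to 0.5% NP-40 at 4°C and centrifuged at 21,000xg for 90 min. The supernatant was measured by TMTpro 16plex LC-MS/MS with channel sums equalised.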
# Tubastatin A = compound: CN1CCc2c(c3ccccc3n2Cc2ccc(C(=O)NO)cc2)C1 [Tubastatin A]
# Method in brief: as §1
# [1] = compound: CNC(=O)C1=CC=CC=C1NC2=NC(=NC=C2Cl)NC3=C(C=C(C=C3)N4CCOCC4)OC
# Method in brief: as §1
# defactinib = compound: CNC(=O)c1ccc(Nc2ncc(C(F)(F)F)c(NCc3nccnc3N(C)S(C)(=O)=O)n2)cc1 [defactinib]
# Method in brief: as §1
# [2] = compound: CNc1nc(-c2ccc3c(N)n[nH]c3c2)cc(N2C[C@@H](C(=O)NC3CCCCC3)CC[C@H]2C)n1
# Method in brief: as §1
# encorafenib = compound: COC(=O)N[C@@H](C)CNc1nccc(-c2cn(C(C)C)nc2-c2cc(Cl)cc(NS(C)(=O)=O)c2F)n1 [encorafenib]
# Method in brief: as §1
# [3] = compound: COC(=O)[C@H](CCSC)NC(=O)C1=C(C=C(C=C1)NC[C@H](CS)N)C2=CC=CC=C2
# Method in brief: as §1
# alisertib = compound: COc1cc(Nc2ncc3c(n2)-c2ccc(Cl)cc2C(c2c(F)cccc2OC)=NC3)ccc1C(=O)O [alisertib]
# Method in brief: as §1
# [4] = compound: COc1cc2nc(-c3cc(F)ccc3O)nc(N[C@@H]3CNC[C@H]3C(C)(C)O)c2cc1OC
# Method in brief: as §1
# gefitinib = compound: COc1cc2ncnc(Nc3ccc(F)c(Cl)c3)c2cc1OCCCN1CCOCC1 [gefitinib]
# Method in brief: as §1
# lapatinib = compound: CS(=O)(=O)CCNCc1ccc(-c2ccc3ncnc(Nc4ccc(OCc5cccc(F)c5)c(Cl)c4)c3c2)o1 [lapatinib]
# Method in brief: as §1
# pictilisib = compound: CS(=O)(=O)N1CCN(Cc2cc3nc(-c4cccc5[nH]ncc45)nc(N4CCOCC4)c3s2)CC1 [pictilisib]
# Method in brief: as §1
# crizotinib = compound: C[C@@H](Oc1cc(-c2cnn(C3CCNCC3)c2)cnc1N)c1c(Cl)ccc(F)c1Cl [crizotinib]
# Method in brief: as §1
# [5] = compound: C[C@H](C1=CC=C(C=C1)C(=O)NC2=C3C=CNC3=NC=C2)N
# Method in brief: as §1
# duvelisib = compound: C[C@H](Nc1ncnc2nc[nH]c12)c1cc2cccc(Cl)c2c(=O)n1-c1ccccc1 [duvelisib]
# Method in brief: as §1
# gandotinib = compound: Cc1cc(Nc2cc(CN3CCOCC3)c3nc(C)c(Cc4ccc(Cl)cc4F)n3n2)n[nH]1 [gandotinib]
# Method in brief: as §1
# tozasertib = compound: Cc1cc(Nc2cc(N3CCN(C)CC3)nc(Sc3ccc(NC(=O)C4CC4)cc3)n2)n[nH]1 [tozasertib]
# Method in brief: as §1
# doramapimod = compound: Cc1ccc(-n2nc(C(C)(C)C)cc2NC(=O)Nc2ccc(OCCN3CCOCC3)c3ccccc23)cc1 [doramapimod]
# Method in brief: as §1
# bafetinib = compound: Cc1ccc(NC(=O)c2ccc(CN3CC[C@H](N(C)C)C3)c(C(F)(F)F)c2)cc1Nc1nccc(-c2cncnc2)n1 [bafetinib]
# Method in brief: as §1
# [6] = compound: Cc1cccc(CC(=O)N2CCc3c2ccc(-c2cn(C)c4ncnc(N)c24)c3F)n1
# Method in brief: as §1
# UniProt Q14671, sequence (Q14671 whole entry, looked up): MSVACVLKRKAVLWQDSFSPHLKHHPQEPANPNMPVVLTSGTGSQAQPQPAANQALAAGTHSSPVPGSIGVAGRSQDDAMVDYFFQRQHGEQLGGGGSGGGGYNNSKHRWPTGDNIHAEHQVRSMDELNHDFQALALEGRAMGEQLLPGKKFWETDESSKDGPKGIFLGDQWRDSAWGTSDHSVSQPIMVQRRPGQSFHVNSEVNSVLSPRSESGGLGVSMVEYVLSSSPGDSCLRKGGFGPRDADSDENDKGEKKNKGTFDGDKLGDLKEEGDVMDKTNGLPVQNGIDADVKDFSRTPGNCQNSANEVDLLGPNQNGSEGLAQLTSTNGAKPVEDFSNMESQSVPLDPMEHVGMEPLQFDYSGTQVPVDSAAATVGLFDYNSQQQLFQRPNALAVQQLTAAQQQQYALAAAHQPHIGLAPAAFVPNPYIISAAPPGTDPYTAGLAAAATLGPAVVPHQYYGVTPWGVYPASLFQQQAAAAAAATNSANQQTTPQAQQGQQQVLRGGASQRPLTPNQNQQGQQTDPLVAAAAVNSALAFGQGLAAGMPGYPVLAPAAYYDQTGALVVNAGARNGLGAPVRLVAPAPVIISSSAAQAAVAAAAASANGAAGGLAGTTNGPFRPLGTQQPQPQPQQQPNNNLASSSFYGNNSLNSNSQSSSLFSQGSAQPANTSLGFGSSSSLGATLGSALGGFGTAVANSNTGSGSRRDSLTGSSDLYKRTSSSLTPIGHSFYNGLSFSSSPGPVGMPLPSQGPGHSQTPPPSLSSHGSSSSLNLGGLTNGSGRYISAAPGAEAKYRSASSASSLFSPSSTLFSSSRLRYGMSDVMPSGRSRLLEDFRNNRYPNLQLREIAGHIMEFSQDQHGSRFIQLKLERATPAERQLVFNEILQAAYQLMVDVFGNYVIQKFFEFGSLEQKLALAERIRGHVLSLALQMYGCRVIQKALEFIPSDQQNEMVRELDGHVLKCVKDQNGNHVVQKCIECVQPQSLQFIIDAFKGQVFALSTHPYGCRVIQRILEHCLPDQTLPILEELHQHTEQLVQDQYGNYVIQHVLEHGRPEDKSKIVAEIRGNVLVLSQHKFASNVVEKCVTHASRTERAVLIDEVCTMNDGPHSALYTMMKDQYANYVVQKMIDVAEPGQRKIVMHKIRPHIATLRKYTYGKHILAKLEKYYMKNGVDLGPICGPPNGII
# UniProt Q9NVM4, sequence (Q9NVM4 whole entry, looked up): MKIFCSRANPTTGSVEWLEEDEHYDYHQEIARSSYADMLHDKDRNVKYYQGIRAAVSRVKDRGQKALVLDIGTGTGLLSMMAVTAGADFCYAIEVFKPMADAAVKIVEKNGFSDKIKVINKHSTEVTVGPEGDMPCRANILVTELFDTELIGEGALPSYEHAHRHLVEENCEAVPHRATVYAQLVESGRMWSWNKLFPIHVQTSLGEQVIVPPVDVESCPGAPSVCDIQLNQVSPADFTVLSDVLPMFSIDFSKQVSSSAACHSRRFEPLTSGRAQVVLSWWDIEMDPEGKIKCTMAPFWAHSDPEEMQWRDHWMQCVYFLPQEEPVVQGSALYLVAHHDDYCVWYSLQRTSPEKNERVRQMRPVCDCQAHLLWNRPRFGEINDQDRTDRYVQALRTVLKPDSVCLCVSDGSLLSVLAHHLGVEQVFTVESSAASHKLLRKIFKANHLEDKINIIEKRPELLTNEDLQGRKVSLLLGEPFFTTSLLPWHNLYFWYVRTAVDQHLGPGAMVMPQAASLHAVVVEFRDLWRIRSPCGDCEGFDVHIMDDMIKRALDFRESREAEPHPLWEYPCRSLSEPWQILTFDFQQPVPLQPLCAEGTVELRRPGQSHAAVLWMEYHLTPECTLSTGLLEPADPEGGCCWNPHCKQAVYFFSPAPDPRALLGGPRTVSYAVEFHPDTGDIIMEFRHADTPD
# UniProt P41219, sequence (P41219 whole entry, looked up): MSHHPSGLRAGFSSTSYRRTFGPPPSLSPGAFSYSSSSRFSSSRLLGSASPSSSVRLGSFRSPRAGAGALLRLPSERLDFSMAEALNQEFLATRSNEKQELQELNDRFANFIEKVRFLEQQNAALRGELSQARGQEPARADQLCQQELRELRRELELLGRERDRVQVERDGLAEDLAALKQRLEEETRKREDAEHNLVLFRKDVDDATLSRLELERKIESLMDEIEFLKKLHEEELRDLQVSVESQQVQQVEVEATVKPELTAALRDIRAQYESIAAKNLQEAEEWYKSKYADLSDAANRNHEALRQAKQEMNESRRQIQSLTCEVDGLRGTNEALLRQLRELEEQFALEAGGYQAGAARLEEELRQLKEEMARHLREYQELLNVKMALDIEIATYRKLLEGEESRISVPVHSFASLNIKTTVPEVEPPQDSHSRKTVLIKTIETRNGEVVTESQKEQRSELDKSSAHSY
# UniProt P57721, sequence (P57721 whole entry, looked up): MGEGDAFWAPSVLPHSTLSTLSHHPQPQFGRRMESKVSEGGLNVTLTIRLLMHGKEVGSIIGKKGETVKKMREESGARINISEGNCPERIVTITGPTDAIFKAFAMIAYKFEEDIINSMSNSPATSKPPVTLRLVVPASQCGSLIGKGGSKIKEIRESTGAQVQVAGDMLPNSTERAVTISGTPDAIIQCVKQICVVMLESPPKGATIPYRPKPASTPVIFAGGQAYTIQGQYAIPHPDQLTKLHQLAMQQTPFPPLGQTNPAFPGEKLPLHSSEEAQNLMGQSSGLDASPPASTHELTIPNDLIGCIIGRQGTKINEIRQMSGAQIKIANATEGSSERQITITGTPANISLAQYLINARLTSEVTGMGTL
# UniProt Q9H3S7, sequence (Q9H3S7 whole entry, looked up): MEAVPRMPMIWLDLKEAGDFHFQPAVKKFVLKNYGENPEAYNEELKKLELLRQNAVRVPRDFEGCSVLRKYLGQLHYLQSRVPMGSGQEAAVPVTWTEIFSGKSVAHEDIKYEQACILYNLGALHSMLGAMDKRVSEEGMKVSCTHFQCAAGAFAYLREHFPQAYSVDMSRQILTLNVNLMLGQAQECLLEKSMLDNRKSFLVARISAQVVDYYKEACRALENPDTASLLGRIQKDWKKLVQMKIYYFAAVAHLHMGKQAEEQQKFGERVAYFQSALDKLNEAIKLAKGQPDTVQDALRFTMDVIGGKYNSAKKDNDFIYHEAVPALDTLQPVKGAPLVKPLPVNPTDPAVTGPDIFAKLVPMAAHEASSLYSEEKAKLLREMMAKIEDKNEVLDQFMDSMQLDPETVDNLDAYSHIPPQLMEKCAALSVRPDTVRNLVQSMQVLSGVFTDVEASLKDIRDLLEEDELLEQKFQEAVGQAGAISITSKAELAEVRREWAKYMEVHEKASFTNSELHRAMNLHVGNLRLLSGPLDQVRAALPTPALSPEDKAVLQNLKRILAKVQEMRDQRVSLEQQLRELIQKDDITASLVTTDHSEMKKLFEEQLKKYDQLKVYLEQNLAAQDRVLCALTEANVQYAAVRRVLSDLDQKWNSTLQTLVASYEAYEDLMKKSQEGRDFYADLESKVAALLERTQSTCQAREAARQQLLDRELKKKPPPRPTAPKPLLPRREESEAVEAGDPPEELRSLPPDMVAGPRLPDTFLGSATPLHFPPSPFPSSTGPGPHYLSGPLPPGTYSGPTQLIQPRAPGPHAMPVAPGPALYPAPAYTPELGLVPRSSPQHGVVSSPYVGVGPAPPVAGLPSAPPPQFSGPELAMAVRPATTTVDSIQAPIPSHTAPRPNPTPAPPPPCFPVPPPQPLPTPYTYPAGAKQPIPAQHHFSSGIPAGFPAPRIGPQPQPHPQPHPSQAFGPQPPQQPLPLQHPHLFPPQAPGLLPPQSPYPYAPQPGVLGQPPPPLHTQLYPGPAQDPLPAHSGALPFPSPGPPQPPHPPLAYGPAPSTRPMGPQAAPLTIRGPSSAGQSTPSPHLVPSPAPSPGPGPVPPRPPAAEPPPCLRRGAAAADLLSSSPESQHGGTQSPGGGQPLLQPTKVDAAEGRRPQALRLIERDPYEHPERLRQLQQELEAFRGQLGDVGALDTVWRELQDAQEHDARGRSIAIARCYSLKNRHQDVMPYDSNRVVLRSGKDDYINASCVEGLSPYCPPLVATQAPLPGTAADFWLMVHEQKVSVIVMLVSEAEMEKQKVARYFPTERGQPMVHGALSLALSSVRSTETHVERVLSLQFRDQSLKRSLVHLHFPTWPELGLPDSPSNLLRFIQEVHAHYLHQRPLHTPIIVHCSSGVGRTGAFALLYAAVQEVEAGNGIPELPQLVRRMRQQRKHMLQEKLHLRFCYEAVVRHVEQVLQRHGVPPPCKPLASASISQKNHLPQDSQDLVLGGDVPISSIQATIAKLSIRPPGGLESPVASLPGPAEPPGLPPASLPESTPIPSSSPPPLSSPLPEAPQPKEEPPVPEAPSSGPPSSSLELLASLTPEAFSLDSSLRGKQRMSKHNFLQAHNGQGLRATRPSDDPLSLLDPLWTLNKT
# UniProt Q96C36, sequence (Q96C36 whole entry, looked up): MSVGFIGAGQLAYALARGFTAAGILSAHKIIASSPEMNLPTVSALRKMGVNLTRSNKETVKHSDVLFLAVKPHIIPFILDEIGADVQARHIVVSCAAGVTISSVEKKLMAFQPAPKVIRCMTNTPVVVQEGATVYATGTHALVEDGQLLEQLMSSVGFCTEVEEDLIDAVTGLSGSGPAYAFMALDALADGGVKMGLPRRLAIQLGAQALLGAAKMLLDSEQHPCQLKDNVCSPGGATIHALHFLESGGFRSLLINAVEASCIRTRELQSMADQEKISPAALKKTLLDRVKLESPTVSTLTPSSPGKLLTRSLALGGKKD
# UniProt Q9HBH1, sequence (Q9HBH1 whole entry, looked up): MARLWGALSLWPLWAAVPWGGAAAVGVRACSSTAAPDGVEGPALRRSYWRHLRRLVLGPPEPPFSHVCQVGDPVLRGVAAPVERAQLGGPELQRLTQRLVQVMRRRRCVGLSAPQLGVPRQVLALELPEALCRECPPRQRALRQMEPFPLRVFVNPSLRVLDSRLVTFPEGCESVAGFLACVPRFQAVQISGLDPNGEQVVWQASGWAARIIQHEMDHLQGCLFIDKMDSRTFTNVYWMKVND
# UniProt P06454, sequence (P06454 whole entry, looked up): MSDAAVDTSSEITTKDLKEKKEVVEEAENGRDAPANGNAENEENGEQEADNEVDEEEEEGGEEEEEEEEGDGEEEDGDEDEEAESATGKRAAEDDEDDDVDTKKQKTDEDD
Target,log2 fold change (alvocidib),log2 fold change (Tubastatin A),log2 fold change [1],log2 fold change (defactinib),log2 fold change [2],log2 fold change (encorafenib),log2 fold change [3],log2 fold change (alisertib),log2 fold change [4],log2 fold change (gefitinib),log2 fold change (lapatinib),log2 fold change (pictilisib),log2 fold change (crizotinib),log2 fold change [5],log2 fold change (duvelisib),log2 fold change (gandotinib),log2 fold change (tozasertib),log2 fold change (doramapimod),log2 fold change (bafetinib),log2 fold change [6]
PCBP3 (UniProt P57721),-0.015,0.005,0.022,-0.039,0.042,-0.006,-0.023,0.019,0.015,-0.023,-0.031,-0.035,0.002,-0.067,-0.014,0.028,0.001,0.014,-0.03,0.026
PYCR2 (UniProt Q96C36),-0.052,0.041,0.004,0.001,0.011,-0.005,-0.038,0.013,-0.001,-0.005,-0.029,-0.021,0.026,0.021,-0.004,0.01,0.001,-0.012,0.034,-0.01
PPP3CA isoform 2 (UniProt Q08209),0.043,0.017,0.033,0.101,0.01,0.023,0,0.061,-0.001,0.09,-0.008,0.085,0.048,0.075,0.008,-0.099,-0.068,-0.006,-0.026,-0.091
PTPN23 (UniProt Q9H3S7),-0.004,-0.035,-0.03,-0.018,0.016,0.031,-0.018,0.012,-0.017,0.005,0.003,-0.028,-0.014,0.005,-0.023,-0.031,0.013,0.016,-0.032,0.023
PPIL2 (UniProt Q13356),-0.006,-0.1,-0.006,-0.024,0.056,-0.004,0.036,-0.018,0.027,0.005,-0.034,-0.014,-0.037,-0.011,-0.047,-0.019,0.047,0.043,-0.022,0.054
PUM1 isoform 3 (UniProt Q14671),0.02,-0.033,-0.017,0.017,-0.023,0.008,0,0.031,0.017,-0.014,0.004,-0.036,0.067,0.021,-0.003,-0.151,0.01,-0.315 (active),-0.067,-0.026
PDCD6IP isoform 2 (UniProt Q8WUM4),0.033,-0.088,-0.005,-0.022,-0.02,-0.01,0.188,0.014,0.003,-0.003,0,-0.015,-0.015,0.071,-0.009,-0.09,0.024,-0.008,-0.006,-0.019
PDF (UniProt Q9HBH1),0.01,-0.065,0.083,0.059,0.011,0.028,-0.293 (active),0.048,-0.181,-0.064,0.027,-0.016,-0.067,0.018,-0.076,-0.019,0.029,0.027,-0.162,0.025
PMPCA (UniProt Q10713),-0.006,0.049,-0.045,0.004,-0.004,0.001,0.04,-0.03,0.003,-0.02,-0.02,-0.043,-0.048,-0.053,0.053,-0.004,0.016,0.079,0.046,0.025
PRMT7 (UniProt Q9NVM4),0.017,-0.069,0.024,-0.047,0.002,0.012,0.286 (active),-0.015,0.007,0,-0.006,0,0.025,-0.014,0.035,-0.045,0.039,-0.025,-0.01,-0.008
POLB (UniProt P06746),0.023,-0.199,-0.062,0.028,-0.033,0.045,0.086,0.015,0,0.038,0.017,0.075,-0.003,0.011,0.018,-0.041,-0.015,-0.003,-0.024,-0.009
PXMP4 (UniProt Q9Y6I8),0,-0.015,0.012,-0.028,0.736 (active),0.033,0.092,-0.039,-0.009,-0.039,-0.071,0.066,-0.29,-0.068,-0.112,-0.221,-0.034,0.238,-0.148,0.194
PTPN7 isoform 3 (UniProt P35236),-0.082,-0.138,0.057,0.017,0.038,-0.051,0.122,0.021,-0.023,-0.025,-0.025,-0.04,0.043,-0.028,-0.006,0.056,0,0.007,0.036,0.115
PTMA (UniProt P06454),0.194,0.09,-0.104,0.049,0.007,-0.003,-0.038,0.01,0.042,0.014,-0.059,-0.014,0.08,0.505 (active),0.009,-0.277,0.012,-0.031,0.058,-0.375 (active)
PRPH isoform 2 (UniProt P41219),0.062,0.021,-0.049,-0.081,-0.133,-0.023,-0.178,-0.012,-0.028,0.014,0.082,0.131,0.05,0.03,0.051,-0.08,0.096,-0.015,0.025,0.001
